RORgamma inh = blocks mouse ROR gamma transcriptional activity. Drosophila S2 Gal4-RORgamma UAS-luciferase reporter, 20 h. AID 2551. Potency, µM (series often up to 53.6 µM), for the others: top-dose activity change, negative = inhibition, most hits filed as inhibitors. actives 5.4% (n = 310,000). P51450; also: nearly all actives have a fitted effect of over 60% in size
Target sequence (P51450 whole entry, looked up, the tested form may be a part): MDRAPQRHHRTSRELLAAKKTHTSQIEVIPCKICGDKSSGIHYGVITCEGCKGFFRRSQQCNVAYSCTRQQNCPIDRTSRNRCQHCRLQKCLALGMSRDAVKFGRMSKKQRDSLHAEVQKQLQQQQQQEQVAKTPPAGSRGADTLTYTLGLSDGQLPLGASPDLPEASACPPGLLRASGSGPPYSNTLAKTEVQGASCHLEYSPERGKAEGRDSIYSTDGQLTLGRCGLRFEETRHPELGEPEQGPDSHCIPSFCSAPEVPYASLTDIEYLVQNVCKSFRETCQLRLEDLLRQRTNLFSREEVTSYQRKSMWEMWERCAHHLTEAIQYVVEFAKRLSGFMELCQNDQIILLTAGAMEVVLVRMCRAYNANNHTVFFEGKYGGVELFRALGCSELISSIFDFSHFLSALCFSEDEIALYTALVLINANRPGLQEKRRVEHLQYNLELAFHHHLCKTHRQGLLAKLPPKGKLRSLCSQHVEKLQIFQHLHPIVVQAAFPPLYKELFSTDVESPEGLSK
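Schneider cells (Drosophila), stable Gal4 DBD–ROR gamma + UAS-luc; 1 hr cmpd preincubation; Cu2+ induction 700 uM final; 20 hr ambient; luminescence.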
TDP1 cell noCPT = qHTS for Inhibitors of human tyrosyl-DNA phosphodiesterase 1 (TDP1): qHTS in cells in absence of CPT; DT40 Tdp1-/- hTDP1 cells, no CPT, ATP luminescence, 48 h; Potency, µM (titrated, usually from 46.2 µM), inactives show top-dose activity change, negative = growth inhibition, actives largely listed as inhibitors; actives 15% (n = 420,000); AID 686978, 2013; also: nearly all actives have a fitted effect of over 55% in size
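Seeded 400 DT40-hTDP1 cells/well (vehicle DMSO, no 20 nM CPT); pinned compounds; ≥48 hr at 37 °C; CellTiter-Glo luminescence as viability measure.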
TDP1 inh = inhibitors of human tyrosyl-DNA phosphodiesterase TDP1 | Q9NUW8 | recombinant TDP1, AlphaScreen DNA substrate cleavage | Potency, µM (titrated, usually from 130 µM), for the others: top-dose activity change, negative = inhibition, hits mostly inhibitors | actives 0.28% (n = 350,000) | AID 485290; also: nearly all actives have a fitted effect of over 40% in size
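Signal: AlphaScreen proximity between streptavidin donor and anti-FITC acceptor beads on intact substrate. Reaction: Tdp1 1 nM, substrate 15 nM final, 5 min RT after 15 min compound preincubation.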
VP16 counter = Gal4-VP16 reporter inhibition counter-screen | Drosophila S2 Gal4-VP16 UAS-luciferase, luminescence, 20 h | Potency, µM (top dose mostly 53.6 µM), for inactives: top-dose activity, negative = inhibition, most hits filed as inhibitors | actives 3.5% (n = 310,000) | AID 2546;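 also: Gal4-VP16 expression switched on by copper sulfate through the metallothionein promoter; nearly all actives have a fitted effect of over 50% in size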
TDP1 cell CPT = growth inhibition of DT40 Tdp1-/-;hTDP1 cells with camptothecin (screen for TDP1 inhibitors). Potency, µM (series often up to 46.2 µM), for the others: at the highest dose activity change, negative = growth inhibition, actives largely listed as inhibitors. actives 12% (n = 420,000). chicken DT40 Tdp1-/-;hTDP1 cells + 20 nM CPT, ATP luminescence, 48 h; also: nearly all actives have a fitted effect of over 55% in size
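Cell growth measured by CellTiter-Glo luminescence after a minimum 48 h, 37 C compound exposure with 20 nM CPT in Tdp1-knockout DT40 cells stably expressing hTDP1, seeded 400/well; qHTS titration format.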
Starred values were filed as active, the others as inactive; ? = inconclusive; / = no result shown; [ ] = dose if it differs, or a comment. Most compounds without a hit are left out; they make up all but 19% or so of the library. Calls follow the shape of the dose curve; as a rule, active = well fitted curve in the direction sought with a large enough effect; inconclusive = small, poorly fitted or top-dose-only effect, or another doubt; inactive = no such curve, though single readings can be large; an effect the other way counts as inactive or inconclusive. % is scaled to controls: 0 for no effect and ±100 for the full control effect; potency is read from the fitted curve at half-maximal effect.

SMILES	RORgamma inh	TDP1 cell noCPT	TDP1 inh	VP16 counter	TDP1 cell CPT
O=C(NCc1ccc(F)cc1)c1cc(Sc2ccc(F)cc2F)nc2ccccc12	/	?	5%	/	16µM*
O=C(NCc1cccnc1)/C(=C\c1ccc(-c2ccc(Cl)c(Cl)c2)o1)S(=O)(=O)c1ccccc1	8.9µM*	4.6µM*	-5%	5.6µM*	4.6µM*
Cc1ccc2nc(NC(=O)c3ccc(N4C(=O)CCC4=O)cc3)sc2c1	3%	-3%	5%	-3%	19%
NC1(C#Cc2ccc3oc(=O)c(-n4cc(-c5ccsc5)nn4)cc3c2)CCCCC1	/	8.2µM*	-1%	/	8.2µM*
O=C(Cc1ccc(Cl)cc1)Nc1cc(S(=O)(=O)N2CCOCC2)ccc1N1CCCC1	?	?	-2%	-5%	-30%
CCn1ccnc1CN(C)C(=O)c1cc(COc2ccc(OC)c3ccccc23)on1	-81%	?	1%	28µM*	15µM*
Cc1nnc(N2CCCC(C(=O)Nc3cccc(C(F)(F)F)c3)C2)c2nn(-c3ccccc3)c(C)c12 (stereo not given)	/	21µM*	-1%	/	?
O=c1cc(CO)[nH]nc1CO	/	-3%	/	/	8%
COc1ccc(OC)c(-c2csc(NC(=O)C3=NN(c4ccccc4)C(=O)CC3)n2)c1	-14%	21µM*	5%	-3%	-23%
CCN1CCN(c2nc3ccccn3c(=O)c2C=O)CC1	-11%	17%	/	-9%	-11%
Cc1ccccc1NC(=O)c1sc2nc3c(cc2c1N)CCCC3	/	3.3µM*	/	/	?
Cn1c(=O)c2cc(NC(=O)Cc3cccnc3)ccc2n1-c1ccc2ccccc2c1	/	15µM*	/	/	15µM*
Cc1[nH]c2ccc(C(=O)N3CCN(c4cccc(Cl)c4)CC3)cc2c1C	-10%	6.5µM*	10%	-3%	6.5µM*
CCOc1ccc(NC(=O)NCCN2CCN(c3ccccc3F)CC2)cc1	4%	?	5%	0%	?
CCOC(=O)/C(C#N)=C/c1cn(CCC(=O)O)nc1-c1cccc(Cl)c1	42%	5%	3%	0%	-1%
S=c1[nH]nc(-c2cccnc2)n1/N=C/c1ccco1	?	4%	2%	-4%	-7%
CCN(CC)Cc1c(O)ccc2c1O/C(=C\C=C\c1ccccc1)C2=O	11%	18µM*	/	5%	?
COc1ccc2cc(-c3[nH]ncc3CN3CCCCO3)ccc2c1	-20%	?	0%	32%	?
O=C(c1ccc2c(c1)N(Cc1cccc(Cl)c1)C(=O)c1ccccc1S2=O)N1CCN(c2cccc(C(F)(F)F)c2)CC1 (stereo not given)	/	10µM*	0%	/	16µM*
Cc1ccc2sc(N(CCCN(C)C)C(=O)CN3C(=O)c4ccccc4C3=O)nc2c1C	?	21µM*	1%	2%	21µM*
COC(=O)N/N=C/c1cc(Cl)cc(Cl)c1OCc1ccccc1	-11%	?	0%	-14%	18µM*
O=C(C[C@H]1C[C@H](C(=O)N2CCOCC2)[C@@]2(CCC3CCCC3)c3[nH]c4cc(-c5ccco5)ccc4c3CCN2C1=O)NCCc1ccccn1	/	?	6%[56.1 µM]	/	?
CC1Cc2ccccc2N1CC(=O)NC(=O)NC(C)(C)C (stereo not given)	3%	7%	6%	-8%	5%
COCCNc1nc(-c2cc(-c3ccccc3)on2)cc(C(C)C)n1	-28%	?	0%	-2%	?
COc1cccc(CNC(=S)Nc2ccc(Cl)cc2C)c1	6.3µM*	?	/	6.3µM*	?
SMILES	RORgamma inh	TDP1 cell noCPT	TDP1 inh	VP16 counter	TDP1 cell CPT
O=[N+]([O-])c1cccc(-c2ccc(C(=S)N3CCN(c4ccc(F)cc4)CC3)o2)c1	6%	-12%	-1%	-14%	-17%
Cc1ccc(S(=O)(=O)c2cn(CC(=O)Nc3ccc4c(c3)OCO4)c3ccc(C)cc3c2=O)cc1	/	-15%	1%	/	6%
CSc1nc(N)nc2c1ncn2CC(=O)NCC(c1ccccc1)c1ccccc1	/	21µM*	2%	/	15µM*
COc1cccc(OCCn2cc(C=O)c3ccccc32)c1	41%	?	/	-8%	17%
CCC(=O)N(CCc1ccccc1C)Cc1cc2ccc(C)cc2[nH]c1=O	35%	-2%	/	-10%	-5%
COc1ccc(N2CCN(c3nc4c(C)cccn4c(=O)c3/C=C(\C#N)C(N)=O)CC2)cc1	18%	?	/	2%	?
Cc1ccc(CSc2nnc(NC(=O)C3=COCCO3)s2)cc1	/	-6%	2%	/	-21%
CSc1cc(C)c(OCC(=O)Nc2c(C)nn(C)c2C)c(C)c1	-5%	?	2%	-7%	15µM*
CCOC(=O)/C(C#N)=C/c1cc2cc(C)c(C)cc2nc1Cl	6%	?	1%	-4%	?
CCOc1cc(CNCCSc2nnnn2-c2ccccc2)cc(Cl)c1OC	/	21µM*	2%	/	?
O=C(CSc1nnc(CNc2ccc(F)cc2)n1CC1CCCO1)Nc1ccccc1 (stereo not given)	7%	?	7%	-3%	21µM*
CC(=O)c1ccc(OCc2cc(C(=O)N(C)C3CCOC3)no2)cc1 (stereo not given)	-32%	0%	6%	-27%	-3%
C[C@H](c1ccccc1)N1C[C@@H](COCc2ccccc2)Oc2cc(N3CCC[C@H]3CO)ccc2S1(=O)=O	/	18µM*	/	/	?
O=C(NCc1cccnc1)c1ccc(Cn2c(=S)[nH]c3ccc(Br)cc3c2=O)cc1	1%	-18%	-12%	24%	?
CC(C)CN1C2CCCC1CC(NC(=O)c1ccc([N+](=O)[O-])cc1)C2 (stereo not given)	7%	-2%	/	1%	-11%
CN(C)c1ccc(/C=N/n2c(-c3cccnc3)n[nH]c2=S)cc1	-34%	-7%	5%	2%	-4%
C=Cc1ccc(Cn2c(C(=O)O)c(CNCc3cccs3)c3ccc(C)cc32)cc1	/	?	6%	/	?
Cc1cc(NC(=O)CN(C)CCOc2ccccc2)ccc1Br	6%	18µM*	/	2%	18µM*
O=C(CSc1nccn1-c1ccccc1)c1ccc(Cl)cc1	?	?	9%	-8%	-17%
CC(C)Oc1ccc(C(=O)Nc2ccccc2N2CCOCC2)cc1	9%	-15%	3%	0%	4%
C=CCNC(=S)NC(=O)c1oc2ccccc2c1C	6.3µM*	-14%	-13%	?	-7%
